PubChem BioAssay (NCATS)
A number with no mark means an inactive call. Activity calls are given as the source filed them. Calls follow the shape of the dose curve; as a rule, active = well fitted curve in the direction sought with a large enough effect; inconclusive = small, poorly fitted or top-dose-only effect, or another doubt; inactive = no such curve, though single readings can be large; an effect the other way counts as inactive or inconclusive.

Test system: not listed separately
Experiment: Validation qHTS assay for inhibitors of Activation Induced Cytidine Deaminase (AID): UDG Counterscreen signal (AID 1347427); also: 0% is about no effect
Details: biochemical UDG counterscreen, fluorescence signal; series mostly up to 115 µM; activity, negative = inhibition: at the top concentration
Method in brief: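 Fluorescence at 560 nm excitation, 665 nm emission reports UDG signal after 250 mM NaOH (2x) addition and 30 min. Enzymes (AID 1 uM, UDG 2 U/mL, at 4/3x) preincubated 10 min with compound, then 4 h with 4x 250 nM DJC20/DJC23 substrate at room temperature.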

SMILES | activity, negative = inhibition
NNC(N)=O | -7.21%
COc1ccc2c(c1)C13CCCCC1C(C2)N(C)CC3 (stereo not drawn) | 10.3%
CC(N)Cc1c[nH]c2ccc(O)cc12 (stereo not drawn) | 2.8%
NC(=O)CI | 11%
NC(Cc1cc(O)c(O)cc1O)C(=O)O (stereo not drawn) | -19.1%
CCCN(CCC)[C@@H]1CCc2cccc(O)c2C1 | -6.06%
CN1CCC(c2c[nH]c3ccc(O)cc23)CC1 | 16.6%
C[C@H](N)Cc1cccc(C(F)(F)F)c1 | 9.19%
CO[C@H]1CC=C2CCN3CCC4=C(CC(=O)OC4)[C@]23C1 | 9.79%
NNC(=O)c1ccc(O)cc1 | 15.3%
CCCN(CCC)C1Cc2cc(OC)c(OC)cc2C1 | 7.22%
CCCN1CCc2cccc3c2[C@H]1Cc1ccc(O)c(O)c1-3 | 8.86%
Nc1ccc(CCN2CCN(c3cccc(C(F)(F)F)c3)CC2)cc1 | -4.84%
CCS(=O)(=O)Nc1cccc(C(=C2CCCCC2)c2cnc[nH]2)c1 | 10.6%
NCC(CP(=O)(O)O)c1ccc(Cl)cc1 (stereo not drawn) | 12.9%
N#CCCN | 12.9%
Cc1c2ccncc2c(C)c2c1[nH]c1ccccc12 | 2.27%
NC(=O)c1cc(N2CC2)c([N+](=O)[O-])cc1[N+](=O)[O-] | 9%
COc1ccc(CNC(=O)/C=C/c2ccc3[nH]cc(CCN(C)C)c3c2)cc1 | 9.82%
Cc1[nH]c2ccc(O)cc2c1CCN | -1.57%

SMILES | activity, negative = inhibition
O=C1C=CC(=O)C=C1 | 9.29%
CN1CC[C@@]2(C)c3cc(OC(=O)Nc4ccccc4)ccc3N(C)[C@@H]12 | -6.84%
C=CCN1C[C@@H](C)N([C@H](c2ccc(C(=O)N(CC)CC)cc2)c2cccc(OC)c2)C[C@@H]1C | 2.53%
N#C/C(=C/c1ccc(O)c(O)c1)C(N)=S | 5.58%
Clc1cc(I)cc(Cl)c1NC1=NCCN1 | 9.96%
CCCn1c(=O)c2[nH]c(C3CCCC3)nc2n(CCCOC(=O)c2ccc(S(=O)(=O)F)cc2)c1=O | 11.3%
CC(N)[C@H](O)c1ccc(O)c(O)c1 (stereo partly drawn) | -0.0292%
CN1CCc2cccc(Cl)c2CC1 | 7.39%
C[C@@H]1O[C@@H](O[C@H]2C[C@@H](O)[C@]3(CO)[C@@H]4C(CC[C@]3(O)C2)[C@@]2(O)CC[C@H]([C@@H]3COC(=O)C3)[C@@]2(C)C[C@H]4O)[C@H](O)[C@H](O)[C@H]1O (stereo partly drawn) | 10.2%
CCNC(=O)[C@H]1O[C@@H](n2cnc3c(N)ncnc32)[C@H](O)[C@@H]1O | 3.22%
NCCCP(=O)(O)O | 0.0933%
Cc1cc([C@@H]2CCCN2C)on1 | 3.45%
CNc1ccc2oc(C[C@H]3O[C@@]4(CC[C@H]3C)O[C@H]([C@H](C)C(=O)c3ccc[nH]3)[C@H](C)C[C@H]4C)nc2c1C(=O)O | -14.5%
NC(N)=Nc1ccc2[nH]c3c(c2c1)C[C@@]1(O)[C@H]2Cc4ccc(O)c5c4[C@@]1(CCN2CC1CC1)[C@H]3O5 | -11.8%
C[N+]1(C)C2CCC1CC(OC(=O)c1c[nH]c3ccccc13)C2 (stereo not drawn) | -9.27%
CC(C)(C)c1o[nH]c(=O)c1CC(N)C(=O)O (stereo not drawn) | 1.44%
N=C(N)c1ccc(CS(=O)(=O)F)cc1 | 16.6%
C=CCN1CCC23c4c5ccc(O)c4O[C@H]2C(=O)CC[C@@]3(O)C1C5 (stereo partly drawn) | 13.1%
CN1C2CCC1CC(OC(c1ccccc1)c1ccccc1N)C2 (stereo not drawn) | 6.14%

Target: Single-stranded DNA cytosine deaminase (Homo sapiens) (UniProt Q9GZX7)
Experiment: Validation qHTS assay for inhibitors of Activation Induced Cytidine Deaminase (AID): AID signal (AID 1347429); also: potency is read from the fitted curve at half-maximal effect; as to activity change, negative = inhibition: % is scaled to controls: 0 for no effect and ±100 for the full control effect
Details: Recombinant AID, FRET ssDNA deamination with UDG, fluorescence; series mostly up to 115 µM; activity change, negative = inhibition: at the top concentration
Method in brief: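 Compounds (up to 114 uM final) are tested against AID plus UDG using DJC20/DJC23 FRET substrate. Reactions incubate 4 hr at room temperature, receive NaOH for 30 min, and are read at Ex 540/Em 590 nm.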

Chain of Single-stranded DNA cytosine deaminase (Homo sapiens) (Q9GZX7 whole entry, looked up): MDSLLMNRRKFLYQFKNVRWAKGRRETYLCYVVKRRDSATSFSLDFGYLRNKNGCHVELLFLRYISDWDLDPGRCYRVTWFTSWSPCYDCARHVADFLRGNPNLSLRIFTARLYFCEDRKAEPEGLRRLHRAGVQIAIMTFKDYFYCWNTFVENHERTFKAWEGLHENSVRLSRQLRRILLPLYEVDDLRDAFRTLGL

SMILES | activity change, negative = inhibition | Potency
NNC(N)=O | 21% | 
COc1ccc2c(c1)C13CCCCC1C(C2)N(C)CC3 (stereo not drawn) | 12.5% | 
CC(N)Cc1c[nH]c2ccc(O)cc12 (stereo not drawn) | 43.5% | 
NC(=O)CI | 23.9% | 
NC(Cc1cc(O)c(O)cc1O)C(=O)O (stereo not drawn) |  | 3.98 µM (active)
CCCN(CCC)[C@@H]1CCc2cccc(O)c2C1 | 37.9% | 
CN1CCC(c2c[nH]c3ccc(O)cc23)CC1 | 70.6% | 
C[C@H](N)Cc1cccc(C(F)(F)F)c1 | 16.6% | 
CO[C@H]1CC=C2CCN3CCC4=C(CC(=O)OC4)[C@]23C1 | 24.3% | 
NNC(=O)c1ccc(O)cc1 | 16.3% | 
CCCN(CCC)C1Cc2cc(OC)c(OC)cc2C1 | 39.6% | 
CCCN1CCc2cccc3c2[C@H]1Cc1ccc(O)c(O)c1-3 | 30.6% | 
Nc1ccc(CCN2CCN(c3cccc(C(F)(F)F)c3)CC2)cc1 | 35.6% | 
CCS(=O)(=O)Nc1cccc(C(=C2CCCCC2)c2cnc[nH]2)c1 | 17% | 
NCC(CP(=O)(O)O)c1ccc(Cl)cc1 (stereo not drawn) | 12.5% | 
N#CCCN | 11.5% | 
Cc1c2ccncc2c(C)c2c1[nH]c1ccccc12 | 132% | 
NC(=O)c1cc(N2CC2)c([N+](=O)[O-])cc1[N+](=O)[O-] | 21% | 
COc1ccc(CNC(=O)/C=C/c2ccc3[nH]cc(CCN(C)C)c3c2)cc1 | 12% | 
Cc1[nH]c2ccc(O)cc2c1CCN | 29.8% | 

SMILES | activity change, negative = inhibition | Potency
O=C1C=CC(=O)C=C1 | 17.5% | 
CN1CC[C@@]2(C)c3cc(OC(=O)Nc4ccccc4)ccc3N(C)[C@@H]12 | -7.6% | 
C=CCN1C[C@@H](C)N([C@H](c2ccc(C(=O)N(CC)CC)cc2)c2cccc(OC)c2)C[C@@H]1C | 5.44% | 
N#C/C(=C/c1ccc(O)c(O)c1)C(N)=S | 12.1% | 
Clc1cc(I)cc(Cl)c1NC1=NCCN1 | 17.3% | 
CCCn1c(=O)c2[nH]c(C3CCCC3)nc2n(CCCOC(=O)c2ccc(S(=O)(=O)F)cc2)c1=O | 28.8% | 
CC(N)[C@H](O)c1ccc(O)c(O)c1 (stereo partly drawn) | 73.2% | 
CN1CCc2cccc(Cl)c2CC1 | 27.9% | 
C[C@@H]1O[C@@H](O[C@H]2C[C@@H](O)[C@]3(CO)[C@@H]4C(CC[C@]3(O)C2)[C@@]2(O)CC[C@H]([C@@H]3COC(=O)C3)[C@@]2(C)C[C@H]4O)[C@H](O)[C@H](O)[C@H]1O (stereo partly drawn) | 15% | 
CCNC(=O)[C@H]1O[C@@H](n2cnc3c(N)ncnc32)[C@H](O)[C@@H]1O | 9.63% | 
NCCCP(=O)(O)O | 0.891% | 
Cc1cc([C@@H]2CCCN2C)on1 | 38.7% | 
CNc1ccc2oc(C[C@H]3O[C@@]4(CC[C@H]3C)O[C@H]([C@H](C)C(=O)c3ccc[nH]3)[C@H](C)C[C@H]4C)nc2c1C(=O)O | -7.58% | 
NC(N)=Nc1ccc2[nH]c3c(c2c1)C[C@@]1(O)[C@H]2Cc4ccc(O)c5c4[C@@]1(CCN2CC1CC1)[C@H]3O5 |  | 79.4 µM (active)
C[N+]1(C)C2CCC1CC(OC(=O)c1c[nH]c3ccccc13)C2 (stereo not drawn) | -12.4% | 
CC(C)(C)c1o[nH]c(=O)c1CC(N)C(=O)O (stereo not drawn) | 17.9% | 
N=C(N)c1ccc(CS(=O)(=O)F)cc1 | 24.5% | 
C=CCN1CCC23c4c5ccc(O)c4O[C@H]2C(=O)CC[C@@]3(O)C1C5 (stereo partly drawn) | 24.6% | 
CN1C2CCC1CC(OC(c1ccccc1)c1ccccc1N)C2 (stereo not drawn) | 13.7% | 
